Measured values from PubChem BioAssay.
Active and inactive are the calls of the source.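 Rule for the calls, unless noted: active = NADPH fluorescence slope more negative than the mean of all samples by about 3 SD, 99.7% confidence; inactive = the rest.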

Key:
[1] = inhibitors of TNFa-induced NFkB p65 translocation, primary screen, imaging, HUVEC, MLSMR starter and 10KST1 sets (AID 438;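 active = inhibition above 20% together with a positive visual image hit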;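 note: compound added about 3h40 before a 20 min TNFalpha stimulation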;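 for inhibition: signal is the nuclear over cytoplasmic p65 intensity ratio per well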); conditions: HUVEC TNFa-induced p65 nuclear translocation; cell count: measured here: nuclei count (cytotoxicity indicator), at 2.08 µM; inhibition: at 2 µM, stronger effect = higher value, 0% TNFa-plus-vehicle, 100% no-TNFa wells
[2] = inhibitors of E-selectin induction by TNFa, primary screen, imaging, HUVEC, immunofluorescence, MLSMR starter and 10KST1 sets (AID 487;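 active = visually confirmed hit in the image check and inhibition above 20%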;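 for inhibition: signal is fraction of cell area covered by stained E-selectin grains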;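 for nuclei count: 100% = median nuclei count of all wells on the same plate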); conditions: HUVEC TNFalpha-induced E-selectin immunofluorescence imaging, at 2 µM; inhibition: stronger effect = higher value; nuclei count: measured here: cell number, toxicity
[3] = DUSP6 inhibitors restoring Erk phosphorylation by chemical complementation, primary imaging in DUSP6-transfected HeLa (AID 609;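 active = compounds giving at least 50% inhibition in the cell-based MKP-3 phosphatase rescue imaging test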;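 for inhibition: phospho-Erk level distribution per well compared with pooled transfected vehicle control wells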); conditions: HeLa MKP-3 transfected, phospho-Erk imaging KS statistic, at 10 µM, cells stimulated with TPA for 15 min
[4] = biological target: Dual specificity protein phosphatase 6 (Homo sapiens) (UniProt Q16828); assay: as above; conditions: HeLa MKP-3 transfected, phospho-Erk imaging KS statistic; at 10 µM; stronger effect = higher value; cells stimulated with TPA for 15 min
[5] = biological target: Voltage-gated potassium channel subunit beta-2 (Rattus norvegicus) (UniProt P62483); assay: KvBeta enzyme negative modulators, primary screen, biochemical, NADPH fluorescence (AID 622;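 active = fluorescence slope higher than the sample average by over 3 SD, cut at about -0.22 in these data, passing the limit was not always enough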;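 note: slope of raw intensity against log time taken from 70 to 1610 s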); conditions: recombinant KvBeta, 4-cyanobenzaldehyde reduction, at 10 µM, stronger effect = higher value
[6] = biological target: Voltage-gated potassium channel subunit beta-2 (Rattus norvegicus) (UniProt P62483); assay: KvBeta positive modulators, primary screen, biochemical, NADPH fluorescence (AID 623); conditions: Recombinant KvBeta, NADPH fluorescence decrease slope, 10 min; at 10 µM; stronger effect = lower value;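 note: fluorescence intensity change per second fitted from 20 to 320 s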
[7] = biological target: Muscarinic acetylcholine receptor M4 (Homo sapiens) (UniProt P08173); assay: compounds altering M4/GIRK thallium flux, either direction, primary screen, M4 allosteric agonist project, cell-based, HEK293 M4/GIRK, BTC-AM (AID 625;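 active = fluorescence slope after compound addition differing from the mean of all tested samples at 99.7% confidence, mostly higher but some lower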;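 note: thallium influx through GIRK channels coupled to M4 in HEK293 cells with BTC-AM dye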); conditions: at 10 µM, actives lie on both sides
[8] = inhibitors of larval lipid processing in zebrafish, primary screen, whole organism, PED6 fluorescence, gall bladder and intestine (AID 686;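 active = a full or partial loss of lipid-probe fluorescence in the fish gall bladder, intestine or both, judged by eye; inactive = no fluorescence loss, or compound toxic to the fish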;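 note: larvae 5 to 7 days old with five fish per well; signal comes from phospholipase A2 cleavage of quenched PED6 carried via bile; overnight exposure to compound and PED6 before scoring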); conditions: Zebrafish larvae PED6 lipid processing, fluorescence scoring; screened at 20 µM (by protocol)
[9] = inhibitors of Chlamydomonas gravitaxis, primary screen, whole organism, Chlamydomonas reinhardtii, WT vs cilia-less mutant, absorbance, 96-well (AID 463189;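 active = inhibition at or above 50% relative to wild type and mutant plate controls; inactive = inhibition below 50%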;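 note: 0% = wild type cc124 cells in DMSO and 100% = ciliumless bld1 mutant cells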); conditions: OD600 absorbance, 2 days, at 10 µM, stronger effect = higher value
[10] = measured here: cell density z-score
[11] = measured here: nuclear c-Myc green intensity z-score
[12] = measured here: nuclear pErk red intensity z-score, stronger effect = higher value

Sequence of Muscarinic acetylcholine receptor M4 (Homo sapiens) (P08173 whole entry, looked up): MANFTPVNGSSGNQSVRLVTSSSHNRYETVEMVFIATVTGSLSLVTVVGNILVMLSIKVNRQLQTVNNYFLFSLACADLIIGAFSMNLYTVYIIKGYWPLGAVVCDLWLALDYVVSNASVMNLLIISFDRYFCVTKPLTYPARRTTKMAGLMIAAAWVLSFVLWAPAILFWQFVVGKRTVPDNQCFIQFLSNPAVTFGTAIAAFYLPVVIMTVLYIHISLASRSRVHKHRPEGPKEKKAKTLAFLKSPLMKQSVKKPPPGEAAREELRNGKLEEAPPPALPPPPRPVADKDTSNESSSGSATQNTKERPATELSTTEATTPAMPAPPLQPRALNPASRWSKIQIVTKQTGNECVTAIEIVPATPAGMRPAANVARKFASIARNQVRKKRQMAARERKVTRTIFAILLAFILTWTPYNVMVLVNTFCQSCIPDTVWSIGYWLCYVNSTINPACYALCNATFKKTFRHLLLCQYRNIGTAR
Sequence of Voltage-gated potassium channel subunit beta-2 (Rattus norvegicus) (P62483 whole entry, looked up): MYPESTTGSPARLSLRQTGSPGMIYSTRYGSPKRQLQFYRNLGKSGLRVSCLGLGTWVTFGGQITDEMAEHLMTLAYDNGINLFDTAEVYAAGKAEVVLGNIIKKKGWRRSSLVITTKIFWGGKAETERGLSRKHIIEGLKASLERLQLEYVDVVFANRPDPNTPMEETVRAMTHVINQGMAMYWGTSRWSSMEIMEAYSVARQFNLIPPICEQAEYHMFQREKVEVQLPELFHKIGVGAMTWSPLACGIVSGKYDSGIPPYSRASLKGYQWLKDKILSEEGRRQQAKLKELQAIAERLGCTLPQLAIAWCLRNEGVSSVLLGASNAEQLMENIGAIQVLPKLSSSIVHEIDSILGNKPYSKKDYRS
Sequence of Dual specificity protein phosphatase 6 (Homo sapiens) (Q16828 whole entry, looked up): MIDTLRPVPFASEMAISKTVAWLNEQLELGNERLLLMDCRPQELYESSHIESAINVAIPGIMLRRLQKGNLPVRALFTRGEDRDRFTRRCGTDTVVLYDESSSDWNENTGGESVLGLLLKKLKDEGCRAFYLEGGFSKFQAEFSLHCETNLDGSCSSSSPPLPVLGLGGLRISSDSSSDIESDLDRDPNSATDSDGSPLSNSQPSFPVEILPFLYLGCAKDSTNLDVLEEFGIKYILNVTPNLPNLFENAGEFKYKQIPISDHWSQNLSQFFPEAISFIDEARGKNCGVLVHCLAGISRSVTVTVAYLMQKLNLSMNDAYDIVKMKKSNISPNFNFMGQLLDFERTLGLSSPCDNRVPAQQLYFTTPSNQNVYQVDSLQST

Compound | cell count [1] | inhibition [1] | inhibition [2] | nuclei count [2] [%] | z-score [3, 10] | z-score [3, 11] | z-score [3, 12] | inhibition [4] | fluorescence slope [5] | NADPH fluorescence slope [6] | fluorescence slope [7] | outcome [8] | inhibition [9]
Cc1ccc(CNC(=O)c2cc3c(=O)n4ccccc4nc3n(Cc3ccco3)c2=N)cc1 | 620 | 2.6% (inactive) | 18.3% (inactive) | 134 | -0.0379 | 0.826 | -0.239 | -2.29% (inactive) | -0.456 (inactive) | -4.8e-05 (inactive) | 0.00363 (inactive) | active; weak signal in gallbladder and intestine | 32.6% (inactive)
COc1cc2nc(-c3ccccc3)nc(N3CCCC3)c2cc1OC | 397 | -11.2% (inactive) | -164% (inactive) | 154 | 0.13 | -0.48 | 0.0689 | 1.42% (inactive) | -0.433 (inactive) | -0.000105 (inactive) | 0.00381 (inactive) | inactive | 17.6% (inactive)
CCOc1ccc(C2C=C(c3ccccc3)Nc3ncnn32)cc1 (stereo unspecified) | 531 | -1.1% (inactive) | 58.8% (inactive) | 151 | -0.603 | 0.992 | -0.889 | 11.9% (inactive) | -0.0438 (inactive) | -6.4e-06 (inactive) | 0.00687 (inactive) | inactive | 22.6% (inactive)
O=C(c1ccccc1)n1c(=S)nc2ccccn21 | 751 | -1.4% (inactive) | -18.3% (inactive) | 144 | 0.295 | -2.19 | 0.415 | 7.21% (inactive) | -0.421 (inactive) | -3.2e-05 (inactive) | 0.00539 (inactive) | inactive | 3.62% (inactive)
N#Cc1cccc(-n2c(-c3ccccc3)nnc2-c2ccccc2)c1C#N | 587 | -2.7% (inactive) | -7.1% (inactive) | 99.3 | -3.17 | 1.25 | 1.22 | -7.86% (inactive) | -0.508 (inactive) | -6.3e-05 (inactive) | 0.00624 (inactive) | inactive | 6.01% (inactive)
CC(C(=O)N(C)C)N(C#N)c1nc(N(C)C)nc(N(C)C)n1 (stereo unspecified) | 606 | 7.4% (inactive) | 7.8% (inactive) | 80.9 | -1.86 | 1.62 | 0.8 | 7.21% (inactive) | -0.506 (inactive) | -5.1e-05 (inactive) | 0.00543 (inactive) | inactive | 26.6% (inactive)
O=C(CC1SC2=NCCN2C1=O)Nc1ccccc1 (stereo unspecified) | 693 | -7.8% (inactive) | -79.2% (inactive) | 167 | -0.578 | 0.509 | 0.504 | 18.6% (inactive) | -0.42 (inactive) | -5.8e-05 (inactive) | 0.00447 (inactive) | inactive | -0.757% (inactive)
CN(Cc1ccccc1)c1ncnc2ccc(Br)cc12 | 591 | -9.8% (inactive) | -5.2% (inactive) | 116 | -0.293 | -0.951 | 0.281 | 2.92% (inactive) | -0.517 (inactive) | -8e-05 (inactive) | 0.00669 (inactive) | inactive | 18.9% (inactive)
O=C(O)C1CC(=O)n2c(nc3ccccc32)S1 (stereo unspecified) | 608 | -4.4% (inactive) | -24.7% (inactive) | 119 | 0.706 | -1.47 | -0.562 | 3.49% (inactive) | -0.47 (inactive) | -6e-05 (inactive) | 0.00435 (inactive) | inactive | 8.06% (inactive)
Cc1cc(=O)oc(C)c1C(=O)NC12CC3CC(CC(C3)C1)C2 | 739 | -12.2% (inactive) | -66.8% (inactive) | 166 | -0.0351 | 0.102 | 0.73 | -6.48% (inactive) | -0.455 (inactive) | -5.7e-05 (inactive) | 0.00545 (inactive) | inactive | 6.04% (inactive)
Nc1c2c(nc3ccccc13)N(C1CCCCC1)CC2 | 670 | 21.3% (inactive) | 7.4% (inactive) | 98.7 | -0.086 | 0.000792 | -0.245 | -15.1% (inactive) | -0.46 (inactive) | -2.9e-05 (inactive) | 0.00444 (inactive) | inactive | 62.2% (active)
Cc1ccccc1COc1ccc(/C(O)=C2/C(=O)C(=O)N(CCCn3ccnc3)C2c2ccco2)cc1 (stereo unspecified) | 642 | -2.1% (inactive) | -23.1% (inactive) | 171 | -1.5 | -0.323 | 2.13 | 9.37% (inactive) | -0.48 (inactive) | -0.00012 (inactive) | 0.00521 (inactive) | inactive | 13.6% (inactive)
